Shown are actives, neighbours in structure and some others; about 7% of the full set was active somewhere.
ADAM10 inh: inhibits human ADAM10; O14672; recombinant ADAM10, EDANS/DABCYL FRET peptide cleavage, 3 h; inhibition, % at 7 µM; actives 0.62% (n = 370,000); AID 720582;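 active = inhibition above a per-campaign cutoff equal to the mean of compounds falling between control-based bounds plus 3 SD, cut at about 20% in these data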
proKLK7 act: proKLK7 (human) activation, primary screen; activation, % at 7 µM; AID 652039; purified proKLK7, EDANS-DABCYL substrate fluorescence; 100% is mature enzyme control, 0% vehicle; P49862; actives 0.9% (n = 370,000);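 active = activation above the mean of all tested compounds plus 3 SD, computed per campaign excluding outliers beyond control limits, cut at about 13% in these data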
Target sequence (P49862 whole entry, looked up): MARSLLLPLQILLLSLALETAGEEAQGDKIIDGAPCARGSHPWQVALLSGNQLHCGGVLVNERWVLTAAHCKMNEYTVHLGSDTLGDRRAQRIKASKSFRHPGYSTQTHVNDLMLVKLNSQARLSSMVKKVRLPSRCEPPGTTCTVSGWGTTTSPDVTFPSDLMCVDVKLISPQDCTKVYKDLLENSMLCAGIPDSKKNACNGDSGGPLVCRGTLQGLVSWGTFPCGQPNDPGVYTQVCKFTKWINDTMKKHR
NR3A LBD binder: modulates the human NR3A ligand-binding domain. NR3A LBD differential scanning fluorimetry, Tm shift; 0% = protein alone, 100% = glycine-bound protein. Tm shift relative to glycine control, % at 25 µM. actives 2.5% (n = 340,000). AID 1259313;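 active = melting temperature shift of at least 10% of the positive control shift, at one fixed dose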
rCAG RNA binder: r(CAG) repeat RNA binding. actives 1.3% (n = 370,000). inhibition, % at 3 µM. TO-PRO-1 dye displacement fluorescence;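 active = inhibition above the plate cutoff, the mean of all test compounds on that plate plus 3 SD, cut at about 35% in these data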;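 note: higher means more dye released from RNA so lower well fluorescence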
AHR act: activates the human aryl hydrocarbon receptor; actives 2.5% (n = 320,000); AHR-responsive luciferase reporter cells, luminescence; activation, % at 5 µM; P35869; in the data active = activation above about 47%
ADAM17 inh: ADAM17 inhibition, QFRET primary screen; P78536; recombinant ADAM17, EDANS/DABCYL FRET peptide cleavage; inhibition, % at 6.95 µM; actives 0.83% (n = 370,000); AID 720648;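 active = inhibition above the mean of compounds lying between control limits plus 3 SD, set per campaign, cut at about 8.5% in these data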
rCAG binder conf: r(CAG) RNA repeat binding, confirmation. shares compounds with rCAG RNA binder. TO-PRO-1 dye displacement fluorescence. inhibition, % at 3 µM. actives 70% (n = 4,300). AID 652065;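 active = inhibition above a per-plate cutoff, the mean inhibition of sample wells plus 3 SD, cut at about 35% in these data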;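 note: loss of TO-PRO-1 fluorescence as compound displaces dye from 1x1 AA loop RNA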
dCAG dye counter: DNA CAG dye complex inhibition counter-screen | d(CAG) DNA oligo TO-PRO-1 dye displacement, fluorescence | shares compounds with rCAG RNA binder | inhibition, % at 3 µM | actives 94% (n = 4,300);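 active = inhibition above its plate's cutoff, the mean test-well inhibition plus 3 SD, cut at about 4.8% in these data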;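 note: hits displace the dye from DNA and so lower well fluorescence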
dCAG dye DR: counter-screen for rCAG binders: inhibitors of DNA CAG TO-PRO-1 complex; shares compounds with rCAG RNA binder; DNA CAG/GTC duplex TO-PRO-1 dye displacement fluorescence; IC50, µM; actives 20% (n = 250); AID 686960; in the data active = IC50 below about 10 µM
Large screens that a line does not name were inactive (follow-up assays come after a bar, where shown).

Cc1csc(NC(=O)c2ccc(COc3ccccc3F)o2)n1	none (no result: NR3A LBD binder, AHR act)
Cn1nccc1C(=O)Nc1sc2c(c1C#N)CCCC2	none
C[n+]1cc(C(O)(c2ccccc2)c2ccccc2)n2ccccc21	none (no result: proKLK7 act, NR3A LBD binder, rCAG RNA binder, AHR act)
CC(=O)Nc1ccc(S(=O)(=O)NCCC(=O)Nc2ccc(C)c(Cl)c2)cc1	none
COc1ccccc1NC(=S)N1CCNC(=O)C1CC(=O)Nc1cccc(C)c1 (stereo not given)	none
O=C(NCCc1ccccn1)c1ccc2c(c1)ncn2C1CCCCC1	none (no result: NR3A LBD binder, AHR act)
COc1cccc(OCCn2cc(/C=N/NC(=O)c3ccncc3)c3ccccc32)c1	none
O=C1CS/C(=C\[N+](=O)[O-])N1c1ccc(OC(F)(F)F)cc1	rCAG RNA binder 48.9 | rCAG binder conf inactive | dCAG dye counter inactive
CCCc1cc(=O)[nH]c(SCC(=O)Nc2cc(S(=O)(=O)N(CC)c3ccccc3)ccc2Cl)n1	rCAG RNA binder 59.7 | rCAG binder conf 56.1 | dCAG dye counter 19.9
CCOC(=O)C1Nc2ccc(OC(F)(F)F)cc2C2C=CCC12 (stereo not given)	rCAG RNA binder 40.1 | rCAG binder conf inactive | dCAG dye counter 6.1
Cc1nnc(SCC(=O)Nc2cc(S(=O)(=O)N3CCOCC3)ccc2C)s1	none (no result: AHR act)
O=C(c1ccc(F)cc1F)N(Cc1ccccn1)CC1CCCO1 (stereo not given)	none (no result: NR3A LBD binder, AHR act)
Cc1c(CC(=O)O)c(=O)oc2cc(OCc3ccc(Br)cc3)ccc12	rCAG RNA binder 40.2 | rCAG binder conf 46.9 | dCAG dye counter 9.7 | dCAG dye DR inactive
CCOc1ccc(/C=N/NC(=O)c2cc(-c3ccco3)nc3ccccc23)cc1	none
Cc1cc(O)c(C(C)C)cc1N=Cc1ccc([N+](=O)[O-])cc1	none (no result: AHR act)
CCCCn1c(N)c(N(CCOC)C(=O)c2cc(=O)[nH]c3ccccc23)c(=O)[nH]c1=O	none
O=C(Nc1cccc(Cl)c1)c1cnccn1	none
CC(C)C(N)c1csc(NC(=O)Nc2cccc(C(F)(F)F)c2)n1 (stereo not given)	rCAG RNA binder 41.9 (no result: NR3A LBD binder, AHR act) | rCAG binder conf 44.8 | dCAG dye counter inactive | dCAG dye DR inactive
O=C(Cc1ccccc1)N/N=C/c1ccc2c(c1)OCO2	none
COc1cccc(NC(=O)NC2CC(=O)N(c3ccc4c(c3)OCCO4)C2)c1 (stereo not given)	none
COc1ccccc1-n1c(C)cc(/C=C2/C(=N)N3C(=NC2=O)SN=C3S(C)(=O)=O)c1C	rCAG RNA binder 79.7 | rCAG binder conf 77.3 | dCAG dye counter 42.4
CC(C)(C)c1cc[n+](/C(C(=S)Nc2ccccc2F)=C(/[O-])c2ccc3c(c2)OCCO3)cc1	none
CC(C)C(=O)NC(=S)Nc1ccc(S(=O)(=O)Nc2nccs2)cc1	none
CCSc1cc(C)nc2c(-c3ccccc3)cnn12	none
COc1ccccc1-n1c(C)c(C(=O)O)c2cc(OC)c3ccccc3c21	rCAG RNA binder 41.4 | rCAG binder conf inactive | dCAG dye counter 5.6
O=C(Nc1ccc(S(=O)(=O)N2CCCC2)cc1)c1ccc(F)cc1	none (no result: AHR act)
Clc1ccc(-c2ccc(-c3nn4c(-c5ccco5)nnc4s3)o2)cc1	rCAG RNA binder 34.7 | rCAG binder conf inactive | dCAG dye counter 9.1
CCCCCCCCCCS(=O)(=O)N/N=C/c1ccc([N+](=O)[O-])cc1	NR3A LBD binder 30.6, rCAG RNA binder 42.2 | rCAG binder conf 52.2 | dCAG dye counter 15.9
O=C(O)c1[nH]c2ccccc2c1C(c1cc(Br)ccc1O)c1c(C(=O)O)[nH]c2ccccc12	NR3A LBD binder 10.5, rCAG RNA binder 94.5 | rCAG binder conf 75.7 | dCAG dye counter 39.9
Cc1ccc(S(=O)(=O)Nc2nc3ccccc3nc2NCc2ccco2)cc1C	rCAG RNA binder 47.0 | rCAG binder conf 52.7 | dCAG dye counter 19.5
O=S(=O)(NCc1cccs1)c1ccc(Br)cc1	none
O=C(O)c1ccc(Cl)cc1NC(=O)C1CCN(S(=O)(=O)c2cccs2)CC1	rCAG RNA binder 38.9 (no result: NR3A LBD binder, AHR act) | rCAG binder conf 41.0 | dCAG dye counter 10.1
CCOC(=O)c1c(NC(=O)C(C)Sc2nnc(C)c(=O)[nH]2)sc2c1CCCC2 (stereo not given)	rCAG RNA binder 69.1 | rCAG binder conf 66.1 | dCAG dye counter 30.0
O=C(CSc1nnc(NC(=O)c2c(F)cccc2F)s1)Nc1ccc(F)cc1	none
Cc1sc2nc(SCc3ccc(C(=O)O)cc3)n(Cc3ccco3)c(=O)c2c1C	rCAG RNA binder 54.6 | rCAG binder conf 57.5 | dCAG dye counter 20.0
O=C(Nc1cccc(S(=O)(=O)NC2=NCCC2)c1)c1cc(-c2ccco2)nc2ccccc12	rCAG RNA binder 40.6 | rCAG binder conf 43.0 | dCAG dye counter 25.2
Cc1ccc(C)c(N2C(=N)S/C(=C\c3ccc(-c4ccccc4C(=O)O)o3)C2=O)c1	rCAG RNA binder 45.1 | rCAG binder conf 39.2 | dCAG dye counter 10.2
NS(=O)(=O)c1ccc(N/N=C/c2cn(-c3ccccc3)nc2-c2cccs2)cc1	NR3A LBD binder 34.5, rCAG RNA binder 35.6 | rCAG binder conf inactive | dCAG dye counter 14.8
C[C@H](O)[C@@H]1C(=O)N2CCc3c([nH]c4cccc(-c5ccccc5)c34)[C@@H]2C[C@@H]1N(C)C(=O)Nc1ccccc1	none (no result: NR3A LBD binder, AHR act)
COc1ccccc1-n1c(SCC(=O)Nc2cccc3ccccc23)nc(O)cc1=O	rCAG RNA binder 48.2 | rCAG binder conf inactive | dCAG dye counter 9.0
Cc1cc(/C=C2/C(=N)N3C(=NC2=O)SN=C3S(C)(=O)=O)c(C)n1-c1ccc(F)cc1	rCAG RNA binder 68.6 | rCAG binder conf 79.2 | dCAG dye counter 46.5

Screens: PubChem BioAssay, several laboratories
